The campaign covered roughly 310,000 compounds. About 14,000 (4.5%) showed an effect of 50% or more. The effect is printed as a negative number. The sample holds strong results, similar compounds and a random draw of the others, so the mix is not that of the screen.
target: human ether-à-go-go-related gene (hERG) potassium channel (human, UniProt Q12809); assay: primary screen, population patch clamp on CHO cells stably expressing hERG; higher = less effect of the substance
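Note: peak tail current of the secondary pulse compared with the same well before compound.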

Chain of human ether-à-go-go-related gene (hERG) potassium channel (Q12809 whole entry, looked up): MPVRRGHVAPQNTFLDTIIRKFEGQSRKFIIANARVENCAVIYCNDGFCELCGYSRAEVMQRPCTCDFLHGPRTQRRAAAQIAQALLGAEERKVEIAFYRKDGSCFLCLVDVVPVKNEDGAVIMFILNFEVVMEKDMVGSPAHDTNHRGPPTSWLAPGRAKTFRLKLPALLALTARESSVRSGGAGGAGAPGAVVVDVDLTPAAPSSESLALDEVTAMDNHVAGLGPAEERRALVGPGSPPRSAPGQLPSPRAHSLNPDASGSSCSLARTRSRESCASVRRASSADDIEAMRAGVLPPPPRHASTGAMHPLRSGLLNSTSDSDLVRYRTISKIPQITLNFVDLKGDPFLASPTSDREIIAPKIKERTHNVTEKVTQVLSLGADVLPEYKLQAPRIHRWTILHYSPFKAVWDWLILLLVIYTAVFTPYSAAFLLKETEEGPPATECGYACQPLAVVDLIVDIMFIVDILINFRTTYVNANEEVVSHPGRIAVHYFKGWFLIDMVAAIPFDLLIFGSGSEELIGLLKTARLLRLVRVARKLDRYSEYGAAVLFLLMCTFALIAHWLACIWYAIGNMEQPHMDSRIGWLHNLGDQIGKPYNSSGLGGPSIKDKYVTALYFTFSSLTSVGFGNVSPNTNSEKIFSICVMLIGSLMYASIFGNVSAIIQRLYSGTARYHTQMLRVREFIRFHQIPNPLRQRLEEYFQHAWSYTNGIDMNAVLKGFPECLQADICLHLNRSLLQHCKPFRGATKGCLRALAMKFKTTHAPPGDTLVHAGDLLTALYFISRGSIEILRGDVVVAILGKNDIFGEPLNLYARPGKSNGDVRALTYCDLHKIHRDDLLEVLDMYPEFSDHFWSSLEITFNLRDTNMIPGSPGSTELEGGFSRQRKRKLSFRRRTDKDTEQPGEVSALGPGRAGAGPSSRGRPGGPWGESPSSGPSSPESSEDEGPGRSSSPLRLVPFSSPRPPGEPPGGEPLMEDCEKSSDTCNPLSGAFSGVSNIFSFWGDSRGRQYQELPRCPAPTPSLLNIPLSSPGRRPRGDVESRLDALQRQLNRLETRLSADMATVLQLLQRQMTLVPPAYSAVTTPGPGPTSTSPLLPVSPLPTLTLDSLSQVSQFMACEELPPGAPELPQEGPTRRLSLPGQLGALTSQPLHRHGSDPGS

Structure (SMILES)	hERG current change (%, negative = inhibition) at 10uM [%]
Cc1cc(N2CCN(c3ccccc3)CC2)nc(N)n1.Cl	-42.9
O=C(O)c1cn(Cc2ccccc2)c2ccc(Cl)cc2c1=O	-76.3
CCOc1ccc(S(=O)(=O)N2CCC(C(=O)NCc3ccccc3CN3CCCC3)CC2)cc1	-64.3
O=C(CC1CCCC1)Nc1cc(C(F)(F)F)ccc1-n1cncn1	-10.4
COc1ccc(-c2cc(O)cc(O)c2)cc1	-3.33
CCOC(=O)c1sc(-c2ccccc2)cc1NC(=O)CSc1nnnn1C	-1.13
O=C(Nc1cccc(F)c1)c1ccc2ncsc2c1	9.49
CCn1cc(-c2nnnn2-c2ccc(Cl)cc2)c(=O)c2ccccc21	-58.8
Nc1nc(-c2ccc3c(c2)NC(=O)CO3)cs1	15.5
N#CCc1c(C#N)c(N)nc(N2CCN(S(=O)(=O)c3ccccc3F)CC2)c1C#N	-9.75
CCc1ccc(NC(=O)C(=O)NCCN2CCN(C(=O)c3ccco3)CC2)cc1	-67
COc1cc(OC)c(CN2CCC(CO)(CCOc3ccccc3)CC2)c(OC)c1	-86.4
Cl.c1ccc2c(c1)nc(N1CCCCC1)c1ccccc12	-2.67
O=C(CN1C(=O)NC2(CCc3ccccc32)C1=O)c1ccc(F)cc1 (centres unmarked)	-57.4
CC(=O)c1ccc(NC(=O)/C(=C\c2ccco2)NC(=O)c2ccco2)cc1	-15.9
O=C(NC(NNc1ccc([N+](=O)[O-])cc1)(C(F)(F)F)C(F)(F)F)c1ccc(F)cc1	-2.67
O=C(NCc1ccc2c(c1)OCO2)C1CCCN(C(=O)c2ccc(Cl)cc2)C1 (centres unmarked)	-34.4
Cc1cc2sc3ccccc3c(=O)c2c(C)c1O	21.6
CCN(CC)CCCNC(=S)Nc1ccc(Br)cc1	-53.2
COc1ccc(/C=N/Nc2cc(C)nc3c(C)cccc23)cc1	-57.5
O=C(Nc1ccccn1)c1cccc(S(=O)(=O)N2CCOCC2)c1	-6.45
O=C(Cn1cnc2ccccc2c1=O)NC1CCCc2ccccc21 (centres unmarked)	6.08
COc1ccc(-c2onc(C)c2C)cc1S(=O)(=O)NCCc1ccco1	-41.8

Structure (SMILES)	hERG current change (%, negative = inhibition) at 10uM [%]
O=C(NCc1ccccc1CN1CCCC1)c1cccc(N2CCCC2=O)c1	-3.11
O=C(N/N=C/c1cc([N+](=O)[O-])ccc1O)C1CC1	9.47
CCOC(=O)c1sc(NC(=S)NC(=O)C2CCCC2)cc1C	7.72
COc1cccc(CN2CCN(Cc3cccc(Oc4ccccc4)c3)CC2)c1OC.O=C(O)C(=O)O	-21.7
CCN(CCC(=O)Nc1cc(OC)cc(OC)c1)Cc1ccccc1	-65.1
O=C(NCCC1=CCCCC1)c1cc(-c2ccccn2)nc2ccccc12	8.77
Cc1nc2ccccc2c(=O)n1/N=C/c1ccc(O)cc1O	10.4
COc1ccc(NCc2nnc(SCC(=O)Nc3ccc(OC)cc3OC)o2)cc1	-9.35
COc1ccc(-c2ccc(Nc3ccc(C(=O)N4CCOCC4)cc3)nn2)cc1OC	-5.3
Cc1ccc(C(=O)OCC(=O)c2ccc(S(=O)(=O)N3CCCCC3)cc2)o1	-20.3
Cc1nc(N2CCCCCC2)c2ccccc2n1.Cl	-51.5
Cc1ccc(C(=O)Nc2ccc(N3CCN(S(C)(=O)=O)CC3)cc2)cc1	4.23
c1ccc(CCN2CN=C(Nc3nc4ccccc4s3)NC2)cc1	-1.49
CC(/C=N/NC(=O)CNc1n[nH]c(=O)[nH]c1=O)c1ccccc1 (centres unmarked)	2.52
CCN(CC(=O)Nc1ccc(C(=O)OC)cc1)C1CCCCC1	-1.85
CCCCOC(=O)NC1(C)CCS(=O)(=O)C1 (centres unmarked)	27.1
Cc1ccc(OCCCCNC2CCCCC2)c(C)c1.O=C(O)C(=O)O	-42.8
O=C(CCN1CCCCC1)Nc1ccc(Br)cc1	-37.9
N=c1c2c(ncn1Cc1ccco1)Oc1ccc3ccccc3c1C2c1ccccc1 (centres unmarked)	-6.08
CSc1sc(-c2nnc(SCC(=O)Nc3ccccc3)n2C)c2c1C=CCC2	-2.35
CC1CCN(C2=NC(=O)/C(=C/c3ccc(O)cc3)S2)CC1	-24.7
Cc1ccc2nc(-c3ccccc3)cc(C(=O)N(C)CC(=O)Nc3ccccc3Br)c2c1	-11
CCN(Cc1ccccc1)S(=O)(=O)c1ccc(C(=O)N(CCCN(C)C)c2nc3c(F)cccc3s2)cc1.Cl	-66.3

Structure (SMILES)	hERG current change (%, negative = inhibition) at 10uM [%]
COc1cccc(C2c3[nH]c4ccccc4c3CCN2Cc2ncc[nH]2)c1 (centres unmarked)	-49.4
CCOc1cc(C2C(C(=O)O)c3cc(OCC)c(OCC)cc3C(=O)N2C)ccc1O (centres unmarked)	2.69
Cc1cc(C)c(OCC(O)CN2CCN(c3ccccn3)CC2)c(C)c1.Cl (centres unmarked)	-58.3
O=c1c2c(ncn2C2CCCC2)n(Cc2ccccc2)c(=O)n1CCOc1ccccc1	-8.64
COc1cccc(C(=O)NCC(=O)N/N=C/c2cn[nH]c2-c2ccccc2)c1	-4.6
COc1cc(CN(C)CC2CCCN(CCc3cccc(C(F)(F)F)c3)C2)ccc1O (centres unmarked)	-62.8
CCn1nnnc1SCC(=O)Nc1cc(OC)cc(OC)c1	11.8
COC(=O)c1[nH]c2cccc(OC)c2c1NC(=O)C(C)N1CCC(C)CC1 (centres unmarked)	-21.6
Cc1cc(C)nc(NC(=O)Cc2ccc(Cl)cc2)c1	-5.94
CC(C)CCN(C(=O)Nc1ccc(Cl)cc1)C1CCN(C(C)C)CC1	-72.1
O=C(c1cccs1)N1CCN(c2ccc(Cl)cc2)CC1	-13.4
CCOC(=O)C(=CNc1cccnc1Oc1ccc(C)c2c1CCC2)C(=O)OCC	-5.67
CC(C)C[C@H](CO)Nc1nc(N(C)c2cccc(Cl)c2)c2ncn(C(C)C)c2n1	-7.87
COCCN(Cc1cccs1)S(=O)(=O)c1ccc(-c2ccc(=O)[nH]n2)s1	-46.8
CC(C)CC(c1nnnn1Cc1ccco1)N1CCN(C2CCCC2)CC1.Cl (centres unmarked)	-38.1
CCOC(=O)C1=C2SCCN2C(=O)C(C#N)C1(C)C (centres unmarked)	7.34
O=C(c1cccc(S(=O)(=O)N2CCCCC2)c1)N1CCCCC1	5.7
COc1ccccc1N1CCN(C(=O)c2cccc3c(=O)c(C)c(-c4ccccc4)oc23)CC1	-31.2
CC(C)c1ccc(C(O)c2cnc(C(C)C)n2C)cc1 (centres unmarked)	-27.5
Cc1cc(-c2ccc(Cl)cc2)n2nc(C)cc2n1	4.45
CN(Cc1c(F)cccc1Cl)S(=O)(=O)c1cccs1	-19.8
CC(C)NC(=O)COC(=O)CNC(=O)c1cc(Cl)cc([N+](=O)[O-])c1	-0.0659
CCCNC(=O)C(Cc1cccc(Cl)c1)NC(=O)c1ccc(C#N)cc1 (centres unmarked)	-11

Structure (SMILES)	hERG current change (%, negative = inhibition) at 10uM [%]
CC(=O)c1c(C)[nH]c(C(=O)OCC(=O)C(C)(C)C)c1C	-2.38
CCCCCc1cc(=O)oc2c(C(CCN3CCCC3)c3cc(OC)c(OC)c(OC)c3)c(OC)cc(OC)c12 (centres unmarked)	-65.6
O=c1c(C(c2ccc(F)cc2)c2c(O)nc3n(c2=O)CCCS3)c(O)nc2n1CCCS2	9.97
COc1ccccc1C(c1nnnn1C(C)(C)C)N1CCN(C(=O)c2ccco2)CC1 (centres unmarked)	-53.9
CCCCCn1ccc(=N)cc1.I	11.7
O=C(c1ccc(Cl)c(S(=O)(=O)N2CCOCC2)c1)N1CCN(c2ccccc2F)CC1	-15.1
O=C(c1ccc(S(=O)(=O)NCc2ccco2)cc1)N1CCN(Cc2ccccc2)CC1	2.86
O=C(Nc1cccnc1Cl)c1cc2ccccc2o1	6.92
Cc1c(CN2CCC(C(=O)Nc3cccc(-c4cccc(Cl)c4)c3)CC2)cnn1C	-61.4
CC(C)CNC(=O)c1cccc(NC(=O)COc2cccc([N+](=O)[O-])c2)c1	-24.7
CCOC(=O)c1cn2nc(Oc3ccc(C)cc3)ccc2n1	1.97
CN(C)CCNC(=O)/C(=C/c1ccc(-c2cccc([N+](=O)[O-])c2)o1)NC(=O)c1ccccc1	-75.4
CC(C)n1c(SCc2cc(=O)[nH]c3ccccc23)nc2c1c(=O)n(C)c(=O)n2C	-7.13
CC(C(=O)Nc1ccccc1Br)c1ccc([N+](=O)[O-])cc1 (centres unmarked)	-35.5
Cc1ccn2cc(C(=O)N3CCN(c4cnn(-c5ccccc5)c(=O)c4Cl)CC3)nc2c1	-46.7
COc1ccc(NC(=O)N2CCc3ccccc3C2)cc1OC	11.3
CC(=O)c1c(C(C)=O)c(C)n(NC(=O)c2ccncc2)c1C	8.37
Cc1ccc2c(c1)N(Cc1cccc(C#N)c1)C=NS2(=O)=O	9.38
O=C(NCc1ccc(F)cc1)N1CCN(C(=O)c2ccccc2)CC1	-13.5
COc1ccc(S(=O)(=O)N2CCN(C(=O)c3ccc([N+](=O)[O-])o3)CC2)cc1	-51.3
Cc1ccc(C(=O)NCCN2CCOCC2)c(Cl)c1	5.79
CCOc1ccccc1NC(=O)Nc1ccc(OC)nc1	14.7
CC1CCN(S(=O)(=O)c2cccc(-c3cn4cc(Cl)ccc4n3)c2)CC1	-5.86

Source: PMC4336329 (PLoS ONE, 2015)
